According to PubChem BioAssay:

Tests used:
[1] = molecular target: PEG-3 (UniProt Q6IN02); assay: Peg3 promoter luciferase inhibitors, potency, dose response, cell-based, HeLa, CREF/GAPDH counter-screen panel (AID 624167); settings: CREF/GAPDH counter-screens; HeLa PEG-Prom luciferase reporter, overnight, run 1, dose range 1, at 100 µM (top of the series) unless noted
[2] = molecular target: PEG-3 (UniProt Q6IN02); assay: as above; settings: CREF/GAPDH counter-screens; HeLa PEG-Prom luciferase reporter, overnight, run 2, dose range 1, at 100 µM (top of the series) unless noted

Sequence of PEG-3 (Q6IN02 whole entry, looked up): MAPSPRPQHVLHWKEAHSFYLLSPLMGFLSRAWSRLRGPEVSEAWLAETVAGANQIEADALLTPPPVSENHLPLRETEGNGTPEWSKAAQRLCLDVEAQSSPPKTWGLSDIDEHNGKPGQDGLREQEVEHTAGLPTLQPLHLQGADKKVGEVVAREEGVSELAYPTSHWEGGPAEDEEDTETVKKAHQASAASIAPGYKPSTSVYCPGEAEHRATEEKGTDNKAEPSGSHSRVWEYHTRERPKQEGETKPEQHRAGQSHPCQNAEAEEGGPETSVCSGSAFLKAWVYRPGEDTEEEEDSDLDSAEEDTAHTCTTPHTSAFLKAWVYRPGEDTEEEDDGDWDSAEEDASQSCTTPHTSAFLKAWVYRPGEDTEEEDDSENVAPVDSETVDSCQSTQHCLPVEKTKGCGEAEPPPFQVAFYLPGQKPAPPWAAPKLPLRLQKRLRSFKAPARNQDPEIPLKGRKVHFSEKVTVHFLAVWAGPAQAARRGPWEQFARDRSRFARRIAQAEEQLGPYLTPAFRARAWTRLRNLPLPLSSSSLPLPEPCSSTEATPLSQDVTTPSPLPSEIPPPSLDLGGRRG

Row | Structure (SMILES) | inhibition [1] | inhibition [2]
1 | O=C1OCCC1Sc1nnc(-c2ccc(Cl)cc2Cl)o1 (centres undefined) | 92.6% | 94.1%
2 | CC1(C(=O)NCc2cccc3ccccc23)CCN1C(=O)Cc1ccc(-c2ccccc2)cc1 (centres undefined) | 52.6% | 43.6%
3 | COc1cc2c(cc1OC)CN(c1nc(-c3cccnc3)nc3ccccc13)CC2 | 95.5% | 99.1%
4 | COC(=O)C1=C(C(=O)OC)C(C(=O)OC)C(C(=O)OC)C(C(=O)OC)(C(=O)OC)C(C(=O)OC)=C1C(=O)OC (centres undefined) | 99% | 101%
5 | CCOc1ccc2[nH]c3c(NCCc4ccc(OC)c(OC)c4)ncnc3c2c1 | 99% | 100%
6 | CCN(Cc1ccccc1)S(=O)(=O)c1ccc(C(=O)N(CCCN(C)C)c2nc3cc4c(cc3s2)OCO4)cc1 | 102% | 101%
7 | Cc1ccc(-c2cc(C(=O)Nc3nccs3)c3ccccc3n2)c(C)c1 | 34% | 56.2%
8 | CCC1(c2ccccc2)NC(=O)N(CC(=O)Nc2cc(S(=O)(=O)N3CCCCCC3)ccc2OC)C1=O (centres undefined) | 65.1% | 61%
9 | COc1ccc(NC(=O)Nc2nc(C(N)C3CCCCC3)cs2)cc1 (centres undefined) | 101% | 99%
10 | CN(C)CC1CCC/C(=C\c2ccc(OC(=O)/C=C/c3ccccc3)cc2)C1=O (centres undefined) | 97.5% | 102%
11 | COc1cccc(CN(C)C(=O)c2cc(-c3cccs3)nc3ccccc23)c1 | 84% | 101%
12 | CCN1CCN(CCNC(=O)c2ccc(/C=C3\Sc4ccccc4N(Cc4ccccc4F)C3=O)cc2)CC1 | 102% | 101%
13 | Cc1ccc(S(=O)(=O)N2CCCCC2)cc1C(=O)N(C)CC(=O)Nc1ccc(Cl)c(C(F)(F)F)c1 | 74.6% | 60.6%
14 | COc1ccc(-c2sc3ccccc3c2-c2ccc(OCCN3CCCCC3)cc2)cc1 | 99.5% | 100%
15 | Cc1cc(C)c2nc(N(CCCN(C)C)C(=O)c3ccc(S(=O)(=O)N4CCCCCC4)cc3)sc2c1 | 102% | 100%
16 | O=C(/C=C/c1cc(Br)ccc1O)c1ccco1 | 102% | 101%
17 | CCn1cc(C(=O)NCCC(C)C)c(=O)c2cc(F)c(N3CCN(C(=O)c4ccco4)CC3)cc21 | 32.2% | 101% [run 2, dose range 1, at 50 µM]
18 | Cc1cc(Sc2ncnc(N)c2[N+](=O)[O-])ncn1 | 102% | 102%
19 | CN(C)S(=O)(=O)c1cccc(NC(=O)CSc2nc3c(cc2C#N)C(=O)CC(C)(C)C3)c1 | 63.2% | 60.6%

Row | Structure (SMILES) | inhibition [1] | inhibition [2]
20 | O=C(c1cc(-c2cccs2)nn1-c1ccccc1)N1CCN(S(=O)(=O)c2ccccc2)CC1 | -25.3% | 27.8%
21 | CC(=O)Nc1cccc(-c2cc(NC=O)c3ncc(-c4ccc(C(C)=O)cc4)n3c2)c1 | 12.8% | 31.9%
22 | O=c1[nH]c(=O)n(C2OC(CO)C(O)C2O)cc1F (centres undefined) | 68.7% | 76.9%
23 | CC(=O)NC(c1ccccc1)c1cc(Cl)c2cccnc2c1O (centres undefined) | 96.6% | 99.7%
24 | Cn1nnnc1Sc1ncnc2scc(-c3ccc4c(c3)OCO4)c12 | 102% | 97.4%
25 | COc1ccc(CC(=O)N(Cc2ccccc2)c2ccccc2)cc1S(=O)(=O)N1CCOCC1 | 82.4% | 91.1%
26 | Cc1cc(C)c2ccc(N)nc2c1O | 70.1% [run 1, dose range 1, at 50 µM] | 67.1% [run 2, dose range 1, at 50 µM]
27 | CCOC(=O)/C(=C\c1ccccc1)C(=O)CCN1CCOCC1 | 102% | 102%
28 | COc1cccc(/C=C2/Sc3ccc(C(=O)NCCCN4CCCC4)cc3NC2=O)c1 | 102% | 99%
29 | COc1ccc(C23CC4CC(CC(C4)C2)C3)cc1C(=O)NCCN(C)C | 101% | 102%
30 | c1cncc(-c2nc(NCC3COc4ccccc4O3)c3ccccc3n2)c1 (centres undefined) | 101% | 99.8%
31 | COc1ccc(C2c3ccc4ccccc4c3Oc3ncn(CCO)c(=N)c32)cc1OC (centres undefined) | 99.1% | 101%
32 | COc1cccc(/C=N/NC(=O)c2c(-c3ccccc3)noc2C)c1O | 33.5% | 54.6%
33 | O=C1CCC2S/C(=C/Nc3ccc(C(F)(F)F)cc3)C(=O)N12 (centres undefined) | 87.1% | 85.3%
34 | Cc1cc(Cl)n2ncc(-c3ccccc3)c2n1 | 102% | 102%
35 | CC(=O)Nc1cccc(-c2ccnc3c2CC(C)(C(=O)Nc2cccc(OC(F)(F)F)c2)O3)c1 (centres undefined) | 68.6% | 77.1%
36 | O=C1c2ccccc2C(=O)C12OC2c1ccc(Cl)cc1Cl (centres undefined) | 99% | 102%
37 | COc1ccc2sc(N(CCCN(C)C)C(=O)c3ccc(S(=O)(=O)N4CCCc5ccccc54)cc3)nc2c1 | 98.4% | 102%
